For this assay, the system named is PPARg:RXRa 90nM:30nM, anti-RXR (NR concentration 90 nM, RXRa partner concentration 30 nM). As to the kind of experiment: PBM binding z-score (relative to random genomic background probes); higher = stronger binding; sequences stand for … in GC…GCGATTGACAGCGTAGAATGAAGG
A digest of the protocol: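 Random background probes are the reference for binding z-scores. These scores derive from regression-normalized fluorescence on custom Agilent 4×180K protein-binding microarrays incubated 1 h with ligand-free nuclear receptor dimers. Binding was detected with antibodies against each partner (one per run).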
For TCTTGCAGATCAAAGGTTAAGAAAGCCGAAGCCT, the PBM binding z-score amounted to 6.62. With CCGAGTGGGTTATGGGGCATTCAGGCAACGGTGA, the PBM binding z-score stood at 3.82.

In turn, ATCTCTAGGTAAAGTTCACTGAAAGATCGATAGA registered a PBM binding z-score of 5.65. As for TGAATGAGGTGATAAGATCAGGGAACGTTGCAAA, the figure is 0.92; as for AGCATGAGGTTATACGTAGATCAGGGAAGAAAGT, 0.586; as for AGTCGAAGTTCAGGACGAGGTAACGTAAAGCACG, 0.868. CCGACTGGGACATAAGGTTACCATAAGCCAGCCC gave a PBM binding z-score of 1.96. ATACCAAGGTGGTCGTGAGGTCGTTGATACTAAC: the PBM binding z-score was -0.258. Then AAAATGAGGTTATTAAGATCAGGGAATTGCGGTC, with 1.48; and GCTGCTAGGTCAGTTTGGTCAGCTAACGGGTACG, with 0.407; and TCATGTAGGTAAAGGTGAAAGTCGAACGATATGA, with 4.81. Then CAAACTAGTTCACCGGAAGGTCAAAGTCCGCATG, with 1.95. For the sequence CGTCCAAGTTCAGAGAGGTCAGTGAATGCCGAGT, the PBM binding z-score was 0.671.

Turning to CCTCGGAGGACTACAGGAGGTCAGAGCTGCCAGA, the PBM binding z-score is -0.225. As for TGAATGAGGTTATAAGCTCAGGGAACGTTGCAAA, the figure is 1.54. CGTCCAAGTTCAGCAGGTCAGTGAAAGCGACGTG: the PBM binding z-score was determined as 0.285. Then AATGCAGGGTCACTAGGCCAGAGTAGGTACGAAT, with 5.76; and TAGTCTAGGTCATGGGCCAGTATACCACGCGAAC, with 6; and CGAACTGGGTCATTGACAGGACAGTGAATAGTAA, with 5.44. As for AGAACGACGGCACGCTGAGTTGATAGCAGAGTAG, the figure is -0.753.

TAGCCTACGTCAGATCGGGCCAGTATACGCTATA returned a PBM binding z-score of -0.771.

Turning to TAAGACAGGTGAAGGTAACTCAGGTACGCAGTCG, the PBM binding z-score amounted to 1.57. TGAATCAGGTTATAAGATCAGGGAACGTTGCAAA: the PBM binding z-score is 0.477. In turn, ACTAGCAGGCCAGGTTTGGGTCACTCAAACAAAG registered a PBM binding z-score of -0.199.

The sequence TCTTGTAGATCAAAAGGAGGTTAAGAAAGATCGA displayed a PBM binding z-score of 2.36. In turn, TTACCAAGGTGAAAGGACGTTGATGCACGCCTTG yielded a PBM binding z-score of 3.14.

Sequence ATCGAAAGGTAGTGAGGTGAGTATACAGAAAGGC had a PBM binding z-score of 0.0111. Then ACTAGCAGGCCAAGTTTGGGTCAATCAAACAAAG, with -0.105; and CGAACTAGGTCATTGACAGGAGAGTGAATAGTAA, with 5.77. The sequence GCATATAGGTAATACAAGGGGAAAGTCCGATTGT registered a PBM binding z-score of 0.269. Sequence CAAACTAGGTCAAGGTCATAGTCGGTTTGTGCCA displayed a PBM binding z-score of 8. As for CAAACTAGCTCAAAGGTCAAAGTCGAGCCAACCA, the figure is 9.43; as for TAGCTTAGGTCATTGGGCCAGTATAGTACGCATC, 2.18. TGAATGAGGTTAAAGATCGGGGAACGTGGCGTCG returned a PBM binding z-score of 5.49. Turning to CAGCCTAGATCAGGGCCAGTATAGGAGGAACGTT, the PBM binding z-score is -0.789.

For the sequence ACTATTAGTTGAGACAAGGGCAACCGATAGGTTG, the PBM binding z-score was 0.411. In the case of GGAACGAGGGCATTCGAGTTGGTAGCATGGCGAT, the PBM binding z-score is -0.227.

For ATCTCTAGGTAAAAATTCAGTGAATCCCGAGGAT, the PBM binding z-score worked out at 1.1. Turning to CCTACAGGGCCACGAAAGGTCATTGATTCAGTGA, the PBM binding z-score turned out to be 2.22. As for CGTCCAAGGTCAATGCTAGGTCAGTGAGAGCATT, the figure is 3.48.

Source of the values: the supplement of paper PMC6555819.
